Bioassay records (PubChem)
Rows were chosen to be rich in hits. Some 3.1% of all compounds tested hit in one or more screens of this group.
Nrf2 activator: Nrf2 pathway activation | AREc32 ARE-luciferase reporter (MCF7-derived line), luminescence, 24 h | Potency, µM (series often up to 46.1 µM), inactives show at the top dose activation, usual class: activators | 410,000 compounds, 0.31% hits; note: potency is the fitted concentration of half-maximal effect; % of control where 0% means no effect; nearly all actives have a fitted effect of over 65% in size
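Each well held 1000 AREc32 cells, which were incubated with compound for 24 hr at 37 deg C after overnight attachment, and ARE reporter activity was quantified by firefly luciferase luminescence.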
ELG1 DNA repair: blocks ELG1-dependent DNA repair in HEK293T cells; HEK293T ELG1-luciferase reporter, luminescence, 16 h; DNA damage induced by 5-fluorouridine; Potency, µM (series often up to 46.1 µM), inactives show at the highest dose activity change, negative = inhibition, actives largely listed as inhibitors; 330,000 compounds, 2.3% hits; note: potency is the fitted concentration of half-maximal effect; % is set by controls: 0 for no effect and ±100 for the full control effect; nearly all actives have a fitted effect of over 55% in size
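Step one: seed 2,000 cells per well. Step two: pin-transfer compound or DMSO alongside 5-fluorouridine. Step three: incubate 16 hr, 37 °C, 5% CO2. Step four: add ONE-Glo, wait 30 min, read luminescence.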
IL2 activator: IL-2 activation; IL-2 activation reporter assay, cell-based qHTS; stimulated with anti-CD3/CD4/CD28 beads; in transgenic mouse T cells; activation, % (series mostly up to about 46 µM); 360,000 compounds, 0.065% hits; in the data active = activation above about 50%; inconclusive = mostly about 30% to 49%; note: 0% is about no effect
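Using fluorescent plate cytometry, EGFP and DsRed are detected in transgenic mouse T cells stimulated 18 h at 37 degrees C with antibody-coated beads after 60 min compound pretreatment.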
BRCA1 expr up: increases BRCA1 expression | 380,000 compounds, 1.1% hits | MCF7-BRCA1-FFLuc reporter, luminescence, 48 h; response scale: scaled: vehicle 0%, 10 µM genistein 100% | Potency, µM (highest dose often 46.1 µM), for the others: top-dose activation, most hits filed as activators | AID 624202; note: potency is the fitted concentration of half-maximal effect; nearly all actives have a fitted effect of over 80% in size
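First, MCF7-BRCA1-FFLuc cells (2000/well) attach for 2 h; next, compounds are pin-added and incubated 48 h at 37 °C; finally, luciferase reagent is added and luminescence read after 15 min.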
The depositor's hits bear a star; ? = inconclusive; nt = no result shown. Unless noted, calls come from the whole dose curve; as a rule, active = well fitted curve in the direction sought with a large enough effect; inconclusive = small, poorly fitted or top-dose-only effect, or another doubt; inactive = no such curve, though single readings can be large; an effect the other way counts as inactive or inconclusive.

SMILES	Nrf2 activator	ELG1 DNA repair	IL2 activator	BRCA1 expr up
CC(=O)c1sc(-c2ccc(F)cc2)cc1NS(=O)(=O)c1ccc(C)cc1	0.3%	18.3µM*	0.8	-2.3%
O=S(=O)(Nc1ccc(-c2ccc(N3CCCC3)nn2)cc1)c1cc(F)ccc1F	5.2%	nt	nt	nt
Cn1c(O)c(N=NC(=O)c2ccccc2O)c2ccccc21	16.9%	?	-0.9	43.3%
CSc1ccc(CCNC(=O)Cn2ncn3c(cc4ccccc43)c2=O)cc1	-0.5%	nt	nt	nt
CC(=O)Oc1ccc(/C=N/NC(=S)Nc2ccccc2)cc1	6.1%	?	-0.9	11.2µM*
CC(C)Cn1c(N)c(C(=O)NCC2CCCO2)c2nc3ccccc3nc21 (stereo unspecified)	4.4%	8.91µM*	-1.9	-54.8%
CC(C)C[C@@H](COCc1cccc(Cl)c1)N1CCN(C(=O)c2ccc(C(F)(F)F)cc2)CCC1=O	-0.3%	nt	-0.7	-49.7%
COc1ccc(C)cc1-n1nnc(-c2nc(-c3ccccc3Cl)no2)c1N	0.0%	nt	nt	nt
COCCCNc1nc(NCc2ccc(C)cc2)c2cnn(C)c2n1	1.3%	nt	nt	nt
O=C1C=C(NCc2ccccc2)CCC1	0.2%	5.7%	3.2	-17.4%
COc1ccc(N2CC(C(=O)Nc3ccccc3C(=O)NCc3ccco3)CC2=O)cc1 (stereo unspecified)	0.4%	?	-2.1	-0.3%
CC(C)(C)OC(=O)NCc1ccc(CNC(=O)c2[nH]cnc2C(=O)Nc2ccccc2F)cc1	3.1%	nt	-4.5	-59.6%
O=C(Cn1cnc2ccccc2c1=O)NCCC(=O)Nc1ccc2c(c1)OCCO2	-1.0%	13.7%	-2.8	-13.2%
c1ccc(OCc2nnc(-c3ccccc3)o2)cc1	0.3%	?	-1.9	7.08µM*
COCCN(Cc1ccccc1)C(=O)c1cc(-c2ccc(OC)c(OC)c2)nc2ccccc12	8.3%	11.6µM*	-1.2	-57.4%
COc1ccc(C(=O)Nc2sc3c(c2C(=O)NCc2ccco2)CCCC3)cc1OC	0.2%	16.4µM*	3.2	-15.7%
c1ccc2c(c1)Nc1cc3ccccc3cc1S2	9.7%	?	-2.9	7.08µM*
COc1ccc(Cl)cc1NC(=S)NC(=O)c1ccco1	10µM*	?	0.5	-33.3%
CCCCNS(=O)(=O)c1ccc(NC(=O)C(Sc2ccccc2)c2ccccc2)cc1 (stereo unspecified)	0.6%	18.4µM*	-2.4	-77.4%
CCOC(=O)c1noc2nc(C)n(CC(=O)Nc3cc(Cl)ccc3OC)c(=O)c12	1.6%	nt	nt	nt
COc1ccc(NC(=O)c2cnn(-c3ccccc3)c2C)cc1OC	-0.4%	?	4.1	3.98µM*
COc1ccc(-c2cc(C(=O)Nc3cc(S(=O)(=O)N4CCOCC4)ccc3N3CCOCC3)c3ccccc3n2)cc1	0.0%	4.11µM*	0.0	-21.1%
CC(=O)c1cc2c(=O)c3ccccc3oc2nc1C	7.9%	nt	1.5	10µM*
CCOC(=O)c1ccc(NC(=O)Nc2ccccn2)cc1	2.3%	?	0.1	5.01µM*
COc1ccccc1N(C)S(=O)(=O)c1ccc(C(=O)NC2CCCCC2)cc1	0.3%	23.1µM*	1.4	-42.7%
SMILES	Nrf2 activator	ELG1 DNA repair	IL2 activator	BRCA1 expr up
COc1ccccc1C(=O)Nc1ccc(S(=O)(=O)N2CCCCC2c2cccnc2)cc1 (stereo unspecified)	1.3%	23.1µM*	-2.6	-46.3%
COC(=O)c1ccsc1NC(=O)CCS(=O)(=O)c1ccc(Cl)cc1	15.8µM*	24.2%	-2.5	-44.7%
COc1cccc(CNS(=O)(=O)c2ccc(N3CCCCS3(=O)=O)cc2)c1	-0.2%	nt	nt	nt
CCC(=O)N1c2ccc(S(=O)(=O)N3CCCCCC3)cc2CC1C (stereo unspecified)	4.1%	nt	nt	5.2%
O=C(Nc1ccccc1[N+](=O)[O-])c1csnn1	24.2%	nt	nt	nt
COc1cc(NC(=O)CCNS(=O)(=O)c2ccc3c(c2)CCN3C(=O)C2CC2)cc(OC)c1	-0.5%	nt	nt	-5.3%
C=C(C)COc1ccc(-c2n[nH]c(C)c2Oc2ccccc2OC)c(O)c1	2.4%	?	0.2	-71.2%
CCN(CC(=O)Nc1ccc(C(=O)Nc2ccc(OC)cc2)cc1)Cc1nc2ccccc2c(=O)[nH]1	3.9%	6.51µM*	-0.7	18.9%
CC(C)c1ccc(Nc2c(-c3ccccn3)nc3ccccn23)cc1	1.3%	nt	nt	nt
CCOc1ccc(OCC)c(NC(=O)c2cc(S(=O)(=O)N3CCc4ccccc43)cn2C)c1	0.5%	nt	nt	nt
COc1ccccc1N(C)S(=O)(=O)c1ccc(C(=O)N2CCC2)cc1	0.0%	16.6%	-3.7	-40.8%
COc1ccc(CCn2c3c(c(=O)[nH]c2=S)CN(CC(C)C)CN3)cc1OC	nt	nt	nt	-31.1%
COCCn1cnc2c(c1=O)c1nc3ccccc3nc1n2/N=C/c1ccc(OC)c(OC)c1	-0.8%	5.8µM*	1.9	4.4%
